Source: PubChem
CRFBP-R2 block: antagonists of CRF-binding protein/CRF-R2 receptor complex | HEK293 CRF-R2/CRF-BP, CRF-induced calcium fluorescence | inhibition, % at 11.8 µM | hit rate 0.59% among 350,000 | AID 588475;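 active = inhibition of the ligand-induced calcium signal above about 50% at the single tested concentration, limit read from the data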
IDE act: activators of human insulin-degrading enzyme in cells | HEK cells, FAbeta-B cleavage, fluorescence polarization; 0% vehicle, 100% cell-free pure enzyme wells | activation, % at 5.96 µM | hit rate 0.073% among 340,000;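 active = activation above the mean of all tested compounds plus 3 SD, set per screening campaign, cut at about 17% in these data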
Target sequence (P14735 whole entry, looked up): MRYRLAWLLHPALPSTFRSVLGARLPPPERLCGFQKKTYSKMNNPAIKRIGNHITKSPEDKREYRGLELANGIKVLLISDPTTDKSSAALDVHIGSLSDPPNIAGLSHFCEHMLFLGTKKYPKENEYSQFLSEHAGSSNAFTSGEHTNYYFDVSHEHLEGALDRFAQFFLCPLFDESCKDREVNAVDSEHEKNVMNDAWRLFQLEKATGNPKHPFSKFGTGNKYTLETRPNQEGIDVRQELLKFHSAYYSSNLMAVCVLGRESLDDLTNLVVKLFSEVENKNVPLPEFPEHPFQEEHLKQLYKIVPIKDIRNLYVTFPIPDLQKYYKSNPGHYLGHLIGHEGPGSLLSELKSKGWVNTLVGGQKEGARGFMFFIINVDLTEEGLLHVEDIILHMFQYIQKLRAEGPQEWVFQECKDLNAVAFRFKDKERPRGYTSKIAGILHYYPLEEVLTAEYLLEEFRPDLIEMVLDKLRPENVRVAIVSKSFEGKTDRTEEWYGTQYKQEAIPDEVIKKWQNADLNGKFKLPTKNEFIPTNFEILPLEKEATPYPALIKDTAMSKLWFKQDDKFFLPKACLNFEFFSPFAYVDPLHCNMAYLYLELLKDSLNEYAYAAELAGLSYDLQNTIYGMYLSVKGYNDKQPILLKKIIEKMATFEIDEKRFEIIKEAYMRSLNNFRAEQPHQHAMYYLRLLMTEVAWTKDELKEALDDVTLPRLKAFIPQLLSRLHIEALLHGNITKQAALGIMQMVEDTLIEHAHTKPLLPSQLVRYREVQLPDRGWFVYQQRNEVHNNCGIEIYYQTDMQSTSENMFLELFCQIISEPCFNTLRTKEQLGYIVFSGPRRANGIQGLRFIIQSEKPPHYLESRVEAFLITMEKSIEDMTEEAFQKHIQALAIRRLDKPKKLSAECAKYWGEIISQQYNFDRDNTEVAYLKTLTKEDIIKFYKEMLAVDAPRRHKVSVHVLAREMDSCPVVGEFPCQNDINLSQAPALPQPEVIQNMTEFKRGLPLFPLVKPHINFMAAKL
IDE cell inh: inhibits human insulin-degrading enzyme in HEK cells; hit rate 0.41% among 320,000; FAbetaB cleavage, fluorescence polarization; inhibition, % at 5.59 µM; AID 434962;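 active = percent inhibition above the average of all tested compounds plus 3 SD, set per screening campaign, cut at about 16% in these data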;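 also: IDE supplied by intact live HEK cells; FP after avidin binding of uncleaved biotin substrate so inhibition keeps polarization high; 0% = DMSO wells and 100% = 60 µM reference IDE inhibitor Ii1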
TPT1 inhibitor: blocks Candida albicans tRNA 2'-phosphotransferase; AID 1962; recombinant caTPT1, FP RNA substrate dephosphorylation; hit rate 0.81% among 300,000; inhibition, % at 5 µM;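 active = inhibition above the mean of all tested compounds plus 3 SD, set per screening campaign, cut at about 24% in these data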;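 also: plate controls were DMSO alone for no effect and ferristatin control at 100 nM for full effect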
Myeloid diff 2: compounds promoting myeloid differentiation. ER-HoxA9 myeloid progenitors, lysozyme-GFP differentiation, flow cytometry. calls only at 10 µM. hit rate 1% among 360,000;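 active = normalized GFP-positive differentiation at or above the plate's own cutoff, the solvent-only control mean plus 3 SD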;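 also: cells exposed to compound for four days before flow analysis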
CRFBP-R2 agonist: CRF-BP/CRF-R2 complex agonism; HEK293 CRF-R2/CRF-BP, calcium dye fluorescence (FLIPR); percent of saturating CRF peptide response; activation, % at 13.2 µM; hit rate 0.46% among 350,000;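 active = activation of at least 50%, plus an integration ratio under a set limit after plate pattern correction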;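 also: plate controls were neutral control wells without compound for no effect and CRF at EC100 for full effect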
* = called active by the depositor. The list is not random: actives were taken first. Their share in the collection is about 2.6%.

O=C(CCCN1C(=O)/C(=C/c2ccccc2Cl)SC1=S)NNC(=O)c1ccc(Cl)cc1 was read as CRFBP-R2 block -10, IDE act 2, IDE cell inh -2, TPT1 inhibitor 2, Myeloid diff 2 inactive and CRFBP-R2 agonist 5.
`O=C(Cc1ccc([N+](=O)[O-])cc1)c1ccccc1` gave CRFBP-R2 block 14, IDE act -1, Myeloid diff 2 active and CRFBP-R2 agonist -3.
Screening CC(=O)Nc1sc(N/N=C/c2ccc(C)cc2)nc1-c1ccc(C)cc1 returned CRFBP-R2 block -21, IDE act 0, IDE cell inh -4, TPT1 inhibitor 0, Myeloid diff 2 inactive and CRFBP-R2 agonist -5.
c1ccc2c(c1)Cn1nnnc1-2 was read as CRFBP-R2 block -16, IDE act 12, IDE cell inh -2, TPT1 inhibitor -2, Myeloid diff 2 inactive and CRFBP-R2 agonist 8.
`O=C(CNc1cccc2ccccc12)N/N=C/c1ccc([N+](=O)[O-])o1` gave CRFBP-R2 block 5, IDE act -3, IDE cell inh -1, TPT1 inhibitor -1, Myeloid diff 2 inactive and CRFBP-R2 agonist 0.
`CN1CCN(CCc2nc3cc(NC(=O)COc4ccc([N+](=O)[O-])cc4)ccc3n2C)CC1` gave CRFBP-R2 block -8, IDE act 2, IDE cell inh 6, TPT1 inhibitor -4, Myeloid diff 2 inactive and CRFBP-R2 agonist 2.
`Cc1nn(Cc2cccc(C(=O)Nc3ccn(Cc4ccccc4)n3)c2)c(C)c1[N+](=O)[O-]` gave CRFBP-R2 block 38, IDE act 7, IDE cell inh 8, TPT1 inhibitor 3, Myeloid diff 2 active and CRFBP-R2 agonist 2.
`COc1ccc(CCn2ccc(O)c(Cc3ccc(Cl)cc3)c2=O)cc1OC` gave CRFBP-R2 block -2, IDE act 6, IDE cell inh -1, TPT1 inhibitor -5, Myeloid diff 2 active and CRFBP-R2 agonist 0.
For COc1cccc(-c2nn(C)c3sc(C(=O)N4CCN(c5ccccn5)CC4)cc23)c1 the results were CRFBP-R2 block 15, IDE act 7, IDE cell inh 5, TPT1 inhibitor -5, Myeloid diff 2 active and CRFBP-R2 agonist -1.
For C[C@@H]1ON(C)[C@H]2C[C@H]3c4[nH]c5ccccc5c4CCN3C[C@@H]12 the results were CRFBP-R2 block -1, Myeloid diff 2 active and CRFBP-R2 agonist 1.
Screening O=C(Nc1ccccc1Br)c1ccc2nccnc2c1 returned CRFBP-R2 block 0, IDE act 4, IDE cell inh 3, TPT1 inhibitor -1, Myeloid diff 2 inactive and CRFBP-R2 agonist 0.
`CCC(C)N(C(=O)COC(=O)c1ccc(=O)n(Cc2ccccc2)n1)C1CCS(=O)(=O)C1` (centres undefined) gave CRFBP-R2 block 9, IDE act 3, IDE cell inh -3, TPT1 inhibitor -2, Myeloid diff 2 inactive and CRFBP-R2 agonist 1.
For Cc1cc(C)c2c(N)c(C(=O)c3ccc(Cl)cc3)sc2n1 the results were CRFBP-R2 block 19, IDE act 2, IDE cell inh 8, TPT1 inhibitor -3, Myeloid diff 2 inactive and CRFBP-R2 agonist 0.
Screening COc1ccc(S(=O)(=O)Nc2c(C)n(C)n(-c3ccccc3)c2=O)cc1C(=O)O returned CRFBP-R2 block 51*, IDE act 4, Myeloid diff 2 inactive and CRFBP-R2 agonist 2.
Screening CC1=CC(C)(C(Cl)(Cl)Cl)C(C)=CC1=NO (centres undefined) returned CRFBP-R2 block 57*, Myeloid diff 2 inactive and CRFBP-R2 agonist 0.
O=C(CCCSc1nc2ccccc2[nH]1)Nc1nnc(-c2ccccc2)o1 was read as CRFBP-R2 block -3, IDE act -6, IDE cell inh -4, TPT1 inhibitor 4, Myeloid diff 2 active and CRFBP-R2 agonist -2.
COc1ccc(-c2c(C(=O)c3ccc(Br)cc3)[nH]c(N)c2C(=O)c2ccccc2)cc1OC was read as Myeloid diff 2 active.
Screening O=C(/C(=C/c1ccc(Cl)cc1)c1nc2ccccc2[nH]1)c1ccccc1 returned CRFBP-R2 block 10, IDE act 0, IDE cell inh 1, TPT1 inhibitor -3, Myeloid diff 2 active and CRFBP-R2 agonist 0.
CN(C)c1ccc(NC(=O)COC(=O)Cn2nnc3ccccc32)cc1 was read as CRFBP-R2 block 93*, IDE act 4, IDE cell inh 7, TPT1 inhibitor 0, Myeloid diff 2 inactive and CRFBP-R2 agonist 0.
For CCOc1ccc(CCN2C(=S)N([C@@H](Cc3ccc(O)cc3)CN3CCC[C@@H]3CN3C(=S)NC[C@@H]3CC(C)C)C[C@@H]2Cc2ccc(O)cc2)cc1 the results were Myeloid diff 2 active.
CC(=O)C(Cc1ccc(Cl)nc1)(Cc1ccc(Cl)nc1)C(C)=O was read as CRFBP-R2 block 8, IDE act 3, IDE cell inh -1, TPT1 inhibitor 2, Myeloid diff 2 active and CRFBP-R2 agonist 1.
For c1ccc(CNc2ncnc3c2cnn3-c2ccccc2)cc1 the results were CRFBP-R2 block -12, IDE act 3, IDE cell inh 3, TPT1 inhibitor -2, Myeloid diff 2 inconclusive and CRFBP-R2 agonist 0.
For O=c1[nH]c2ccccc2nc1Cc1ccccc1 the results were CRFBP-R2 block -4, IDE act 7, IDE cell inh 0, TPT1 inhibitor 3, Myeloid diff 2 inactive and CRFBP-R2 agonist 9.
Screening CC(=O)Nc1ccc(S(=O)(=O)N2CCC(c3nnc(-c4ccc(C)cc4)o3)CC2)cc1 returned CRFBP-R2 block 77*, IDE act -3, IDE cell inh -1, TPT1 inhibitor -1, Myeloid diff 2 inactive and CRFBP-R2 agonist -5.
`c1ccc2sc(NC3=NCN(C4CCCCC4)CN3)nc2c1` gave CRFBP-R2 block -13, IDE act 4, IDE cell inh -1, TPT1 inhibitor 1, Myeloid diff 2 inactive and CRFBP-R2 agonist 0.
`Nc1c(C(=O)C2CC2)sc2nc(-c3cccs3)cc(C(F)(F)F)c12` gave CRFBP-R2 block -96, IDE act -4, IDE cell inh -3, TPT1 inhibitor 3, Myeloid diff 2 active and CRFBP-R2 agonist 44.
`COc1ccc(OC)c(C2=CC(=O)C[C@H](c3ccc(F)cc3)C2)c1` gave CRFBP-R2 block 1, Myeloid diff 2 inactive and CRFBP-R2 agonist -3.
CC(=O)Nc1ccc(-c2ccnc3c2CC(C(=O)NCCC(F)(F)F)O3)cc1 (centres undefined) was read as Myeloid diff 2 inactive.
